Here are results for 40 molecules from PubChem BioAssay (NCATS).

“And” between values parts separate entries of the source, which are not always exact repeats. Identical values can stand only once. Inconclusive results are not listed. Unmarked numbers belong to inactive results. The source made the active and inactive calls. Calls follow the shape of the dose curve; as a rule, active = well fitted activation curve with a large enough effect; inconclusive = small, poorly fitted or top-dose-only effect; inactive = no such curve, though single readings can be large or run the other way. Bridge positions count the residues as written; N and C are the ends. Square brackets hold non-standard residues; d marks the D form. Peptide text beside a SMILES is read from it. NMeY = CN[CH](Cc1ccc(O)cc1)C(=O)O
Potency is read from the fitted curve at half-maximal effect.

Cellular tumor antigen p53 (Homo sapiens), sequence (P04637 whole entry, looked up): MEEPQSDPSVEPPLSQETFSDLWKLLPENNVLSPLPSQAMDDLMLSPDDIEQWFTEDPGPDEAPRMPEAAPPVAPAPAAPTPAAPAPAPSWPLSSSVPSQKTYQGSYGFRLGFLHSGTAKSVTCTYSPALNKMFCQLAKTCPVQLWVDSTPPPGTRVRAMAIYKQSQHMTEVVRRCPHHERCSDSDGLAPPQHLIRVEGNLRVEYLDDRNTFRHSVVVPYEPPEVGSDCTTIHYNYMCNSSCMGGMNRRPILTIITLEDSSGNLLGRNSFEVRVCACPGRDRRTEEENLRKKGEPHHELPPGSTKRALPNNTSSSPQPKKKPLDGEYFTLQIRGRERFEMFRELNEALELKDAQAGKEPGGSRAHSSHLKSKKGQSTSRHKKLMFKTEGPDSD

The assay concerns the target Cellular tumor antigen p53 (Homo sapiens) (UniProt P04637). Kind of assay: Primary qHTS for small molecule compounds that upregulate eGFP-tagged delta133p53alpha (in N-terminal) cells. (AID 2060322). Also: nearly all actives have a fitted effect of over 75% in size.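 As to activation: cells pre-induced with doxycycline then dosed without doxycycline; series mostly up to about 56 µM; 0% = DMSO vehicle and 100% = reference activator.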 To be noted: NCI-H358 eGFP-delta133p53alpha fluorescence, 24 h; activation: stronger effect = higher value. From the text: Assay Development and Screening Technology
National Center for Advancing Translational Sciences (NCATS),
National Institute of Health (NIH), Rockville, Maryland
Cellular senescence (CS) is one of the hallmarks of aging and age-related diseases. Senescent cells are characterized by an irreversible growth arrest, an increase in senescence-associated beta-galactosidase (SA-beta-gal) activity and p16INK4a expression, an activation of the DNA damage response pathways, and the emergence of a senescence-associated secretory phenotype (SASP).
Delta133p53alpha, a human/primate-specific p53 protein isoform, delays or inhibits the induction of CS and SASP in various types of human cells, including progeria-derived fibroblasts, primary normal astrocytes, and CD8+ T lymphocytes. Induction of delta133p53alpha with small molecule compounds may provide therapeutic opportunities for inhibition of senescence/SASP-associated pathologies in progeria syndromes, astrocyte-mediated neuroprotection in neurodegenerative diseases, and possibly prevention and treatment of a wider range of senescence- and aging-associated diseases.
Here we report the development and validation of a cell-based quantitative high throughput screening (qHTS) assay in 1,536-well format. This qHTS assay uses the NCI-H358 cell line with doxycycline-inducible expression of enhanced green fluorescent protein (eGFP)-tagged delta133p53alpha, which allows efficient and highly quantitative measurement of the protein levels.
PROTOCOL TABLE (as described by Inglese J, Shamu CE and Guy RK. 2007)
SEQUENCE No. (e.g., 1, 2, 3, etc.); […] (e.g., Cells, Incubation, Reagent, etc.); VALUE; DESCRIPTION.
1; Cells; 4uL; 800 doxycycline treated cells / well in doxycycline-free media, 1536-well black, clear-bottom low base Aurora microplates.
2; Compounds; 23 nL; Kalypsis pin tool (Wako) equipped with 1536-well pin heads, 5-azacytidine positive control.
3; Incubation; 24 hr; 37C, 5% CO2; 95% relative humidity.
4; Aspiration; 1x; BioTek EL406 washer dispenser (Agilent).
5; Fixing; 3.5% paraformaldehyde, BioTek EL406 washer dispenser (Agilent).
6; Washing; 1x PBS; BioTek EL406 washer dispenser (Agilent).
7; Nuclei staining; 1:1000 dilution of Hoechst 33342 (Thermofisher), BioTek EL406 washer dispenser (Agilent).
8; Incubation; 20 min; in the dark at room temperature.
9; Washing; 2x, 1x PBS (ThermoFisher), BioTek EL406 washer dispenser (Agilent).
10; Reagent; 10 uL; 1x PBS per well, sealed with clear adhesive tape.
NOTES (numbers refer to sequence numbers above).
1. NCI-H358 cells expressing eGFP-tagged delta133p53alpha were grown in T75 culture flasks and treated with doxycycline for 24h, at 10 ng/ml for eGFP-D133p53a cells (N-terminal cell) and 100 ng/ml for D133p53a-eGFP cells (C-terminal cells). Cells were trypsinized, counted using a Counted 3 Automated Cell Counter (Thermo Fisher), and diluted to a concentration of 200,000 cells/ml. A Multidrop Combi Reagent Dispenser (ThermoFisher) was used to dispense 800 cells/well in […] of doxycycline-free media, into 1536-well black/clear bottom low base plates (AuroraMicroplates).
2. After plating cells, 23 nl of compound library, DMSO vehicle control or positive control (5-azacytidine) were transferred by Pin Tool (Wako). The plate map layout was the same for each plate: (column 1) non-doxycycline treated cells + DMSO vehicle control; (column 2) doxycycline treated cells + DMSO vehicle control baseline; (column 3) doxycycline treated cells + positive control 57.5 uM final concentration 5-azacytidine; (column 4) doxycycline treated cells + serial dilution of 5-azacytidine, 16-point 1:2 titration spanning 1.8 nM to […] final concentration; (columns 5-48) doxycycline treated cells + titration of library compounds.
3. Cells were incubated at 37 °C, 5 % CO2, 95% RH with breathable metal lid for 24h.
4-10. […] After two washes, 10 ul of 1X PBS (Thermo Fisher) was dispensed to each well. Clear adhesive plate seals (VWR) were applied and plates stored at 4 °C.
11. […]
(qHTS replaces the single test concentration by a dilution series.)
For the molecule `Cn1cc[nH]c1=S`, the activation was -1.69%.

Turning to `COc1cccc(-c2ccc(NC(=O)C3=C(C(=O)O)CCC3)c(F)c2)c1`, the activation is -4.2% and -13.4%.

On to `CC(C)c1cc(C(=O)N2Cc3ccc(CN4CCN(C)CC4)cc3C2)c(O)cc1O`, for which the activation was -13.4%.

On to `CCOC(=O)C(=O)c1csc(NC=O)n1`, for which the activation is -16.4%.

In the case of `Cc1ccc(-c2ccc3ncc4c(c3n2)n(C2CCN(C(=O)[C@H](C)O)CC2)c(=O)n4C)cn1`, the Potency was 12 µM (active).

Turning to `Cc1cccc(N2CCN(C(=O)c3cc(S(=O)(=O)N(C)C)ccc3N3CCCC3)CC2)c1C`, the activation is -4.33%.

In the case of `COc1ccccc1N1CCN(CCCCNC(=O)c2ccc3ccccc3c2)CC1`, the activation is -23%.

On to `COc1cc(CCC2=NN=C(NC(=O)c3ccc(N4C[C@@H](C)N[C@@H](C)C4)cc3)C2)cc(OC)c1`, for which the activation is -0.333%.

For the molecule `CC(C)=CCC/C(C)=C/CO`, the activation was -11.9%.

As for `COc1ccc(CNc2nc(N(CCO)CCO)nc3c2ncn3C(C)C)cc1`, the Potency is 8.49 µM (active).

Regarding `CCC(C)C1NC(=O)C2CCCN2C(=O)C(NC(C)=O)C(C)OC(=O)C(Cc2ccc(OC)cc2)N(C)C(=O)C2CCCN2C(=O)C(C(C)C)NC1=O` (stereo not given) (Ac-TPIVP[NMeY](Me); ester 1-C; configuration not given here), the activation is 15.3%.

For the molecule `C=C1CC[C@H]2[C@@](C)(CCC(O)[C@@]2(C)CO)[C@@H]1CCC1=CCOC1=O` (stereo not given in full), the activation is -11.5%.

As for `COc1c2c(c(C)c3c1C(=O)OC3)OC1(C)CC(O)C34OC(OC)(OC3(C)C)C(O)CC4(C)C1C2` (stereo not given), the activation was -2.29%.

In the case of `COc1cc(/C=C/C(=O)O[C@@H]2O[C@H](CO)[C@@H](O)[C@H](O)[C@H]2O)ccc1O`, the activation was 4.46%.

On to `NC(=O)C(c1ccccc1)(c1ccccc1)[C@@H]1CCN(CCc2ccc3c(c2)CCO3)C1`, for which the Potency was 19.5 µM (active).

Regarding `O=C(O)c1cnn(-c2nc3cc(OC(F)(F)F)c(Cl)cc3[nH]2)c1`, the activation is -9.67%.

Take `CON=C(C(=O)N[C@@H]1C(=O)N2C(C(=O)O)=C(Cn3ccc(=N)n3CCO)CS[C@H]12)c1csc(N)n1`: the activation was 23.9%.

On to `CCCCNc1ncc2c(-c3ccc(CN4CCN(C)CC4)cc3)cn(C3CCC(O)CC3)c2n1` (stereo not given), for which the Potency was 21.3 µM (active).

Regarding `C=CC(C)(O)C1CC2C3(C)CCCC(C)(C)C3C(O)C(O)C2(C)O1` (stereo not given), the activation was -9.82%.

For `CCCN(CCC)CCc1cccc2c1CC(=O)N2`, the activation was 6.69% and 9.01%.

Consider `COc1ccccc1N1CCN(c2ncnc3n[nH]c(Br)c23)CC1`, for which the activation was 20.5%.

As to `CC(C)(O)c1ccc2c(c1)ncn2-c1cccc(-c2ccccc2C#N)c1`, the activation is -12.4%.

As to `Cn1nccc1-c1ccccc1Oc1ccc(S(=O)(=O)Nc2nccs2)cc1C#N`, the activation was 3.67%.

In the case of `COc1ccc(-c2cc(=O)c3c(O)c(OC)c(OC)cc3o2)cc1O`, the activation is 37.1%.

Consider `CC1(C)CC(=O)c2c(C(F)(F)F)nn(-c3ccc(C(N)=O)c(NC4CCC(O)CC4)c3)c2C1` (stereo not given), for which the activation was 11.9% and -1.67%.

Regarding `COc1cc(CO)cc(OC)c1O[C@@H]1O[C@H](CO)[C@@H](O)[C@H](O)[C@H]1O`, the activation is -2.68%.

On to `C=C[C@@](C)(CCC=C(C)C)O[C@@H]1O[C@H](CO[C@@H]2OC[C@H](O)[C@H](O)[C@H]2O)[C@@H](O)[C@H](O)[C@H]1O`, for which the activation was -11.5%.

`CNC(=O)c1ccc(Nc2cc(Nc3ccccc3S(=O)(=O)C(C)C)c3cc[nH]c3n2)nc1`: the Potency was 19.3 µM (active).

For the molecule `CC(O)CCC1C(CO[C@@H]2O[C@H](CO)[C@@H](O)[C@H](O)[C@H]2O)CC(O)CC1(C)C` (stereo not given in full), the activation was 5.34%.

Regarding `CC(=O)N(CC(=O)N(C)C)c1ccccc1`, the activation is -7.53%.

In the case of `COC(=O)C1=CO[C@@H](O[C@@H]2O[C@H](CO)[C@@H](O)[C@H](O)[C@H]2O)[C@@H]2C(CO)=CC[C@]12O`, the activation is 1.79%.

In the case of `O=C(O)c1ccc(N2C(=O)/C(=C/c3ccc(-c4ccc([N+](=O)[O-])cc4)o3)C=C2c2ccccc2)cc1`, the activation is 24.3%.

As to `COc1cc(O)c2c(c1)C1(OC2=O)C(C)=CC(=O)C1O` (stereo not given), the activation was -16%.

Regarding `CC(NC(CCc1ccccc1)C(=O)O)C(=O)N1C(=O)N(C)CC1C(=O)O` (stereo not given), the activation is -13.4%.

Turning to `CCCC(=O)C1(c2ccccc2)CCN(C(=O)[C@@H](Cc2ccc(OC)cc2)NC(=O)[C@@H](N)Cc2cncn2C)CC1`, the activation was 4.3%.

Consider `O=c1c(-c2ccccc2)c1-c1ccccc1`, for which the Potency was 30.9 µM (active).

As for `CN(C)C(=O)[C@H](O)[C@H](Cc1ccccc1)NC(=O)c1cc2cc(Cl)ccc2[nH]1`, the activation was -2.47% and -33.3% and 7.64%.

As for `CC1CCC(=O)CC(O)C(O)CC(=O)O1` (stereo not given), the activation is 10.7%.

For the molecule `CC(C)CC1(C(=O)OCc2ccc(O[C@@H]3O[C@H](CO)[C@@H](O)[C@H](O)[C@H]3O)cc2)CC(=O)OC(C(=O)O)CC(=O)OCC2OC(O1)C(OC(=O)/C=C/c1ccc(O)cc1)C(O)C2O` (stereo not given in full), the activation was 3.05%.

For `COC(=O)Nc1ccc(-c2nc(N3CCOCC3)c3cnn(C4CCN(C(=O)OC)CC4)c3n2)cc1`, the activation is 11.3%.
